In the assay the test system is Pseudomonas aeruginosa PA14 dppBCDF deletion mutant. As to the kind of experiment: respiration area under curve with compound as sole nitrogen source, 24 h (OmniLog AUC (arbitrary units)); higher = more respiration / better utilisation as nitrogen source, active = 2000 or more. Conditions: plate: PM8. The protocol:
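Biolog Phenotype MicroArray plates PM6-PM8: each di/tripeptide is the sole nitrogen source. Tetrazolium reduction was read in the OmniLog every 15 min for 24 h at 37°C and summarised as area under the respiration curve (arbitrary units). Values below 2000 count as no respiration. Strain is the dipeptide ABC transporter deletion mutant.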
Consider `N[C@@H](Cc1ccc(O)cc1)C(=O)NCC(=O)NCC(=O)O`, for which the “respiration area under curve” value is 4900 (active).

(Values after the supplement of paper PMC4206461.)
